Bioassay records as filed in PubChem BioAssay.
The entries come from a sample that favours hits as a whole.
DUX4 txn inh – blocks DUX4-driven transcriptional activation | AID 1224904 | 293T-iDUX4 ZSCAN4-Gaussia luciferase reporter, 24 h; active compounds read low | activity change, negative = inhibition, % (concentration not given with the values) | actives 0.8% (n = 37,000);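 active = mean inhibition of at least 10% in the main channel, exceeding the control channel by a set limit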;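 note: 0% = median of neutral control wells and -100% = median of positive control wells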
Numbers without * were called inactive.

SMILES	DUX4 txn inh
O=C(Cc1ccncc1)N1CCCCN2[C@H](CO)[C@H](c3ccc(C#Cc4ccccc4F)cc3)[C@@H]2C1	-39*
O=C(Cc1ccccc1)N1CCCCN2[C@H](CO)[C@@H](c3ccc(C#CC4(O)CCCC4)cc3)[C@@H]2C1	-5
COCC#Cc1ccc([C@@H]2[C@H]3CN(C(=O)Cc4ccccn4)CCCCN3[C@H]2CO)cc1	21
CC(=O)N1[C@@H]2Cn3c(ccc(-c4cccc(C(=O)N(C)C)c4)c3=O)[C@H]1[C@@H](C(=O)O)[C@@H]2CO	-5
O=C(Cc1ccncc1)N1CCCCN2[C@H](CO)[C@@H](c3ccc(-c4ccncc4)cc3)[C@H]2C1	16
